Here are results for 28 compounds from PubChem BioAssay (Tox21).

Assay [1] can be described thus: qHTS assay to identify small molecule agonists of the vitamin D receptor (VDR) signaling pathway - cell viability counter screen (AID 743224; active means well fitted curve in the direction sought with a large enough effect in the repeat runs; an effect the other way counts as inactive or inconclusive; further: nearly all actives have a fitted effect of over 50% in size; further: potency means the concentration at half of the fitted maximal effect). Summed up: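 Counter screen for cytotoxicity: VDR-bla cells at 2,000 cells/well, 16 h compound exposure, then CellTiter-Glo luminescence after the beta-lactamase measurement.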
A short description of assay [2]: qHTS assay to identify small molecule antagonists of the vitamin D receptor (VDR) signaling pathway - cell viability counter screen (AID 743225; active means well fitted curve in the direction sought with a large enough effect in the repeat runs; an effect the other way counts as inactive or inconclusive; further: nearly all actives have a fitted effect of over 50% in size; further: potency means the concentration at half of the fitted maximal effect). Summed up: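 Parallel cytotoxicity test: VDR-UAS-bla HEK 293T, 3 nM (final) 1-alpha,25-dihydroxyvitamin D3 with test compound, 16 h, 37C. Endpoint is CellTiter-Glo luminescence in the same wells.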
(In general: Quantitative high-throughput screening tests each substance at several concentrations.)

The nature of assay [3]: qHTS assay to identify small molecule agonists of the NFkB signaling pathway - cell viability counter screen (AID 1159515). Further: nearly all actives have a fitted effect of over 55% in size. Further: potency means the concentration at half of the fitted maximal effect. Summed up:
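Counter screen run alongside the NFkB-bla agonist assay: ME-180 reporter cells exposed to compounds for 5 hr, then lysed with CellTiter-Glo in the same wells. Luminescence, read after 30 min, reflects viable cells.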

Assay [4] is described as follows: qHTS assay to identify small molecule agonists of the endoplasmic reticulum stress response signaling pathway - cell viability counter screen (AID 1159517). Further: nearly all actives have a fitted effect of over 50% in size. Further: potency means the concentration at half of the fitted maximal effect. Summed up: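 ESRE-bla HeLa cells (1,500/well) were plated overnight at 37 C and exposed to compounds for 5 hr. After the 2 hr beta-lactamase substrate read, CellTiter-Glo went into the same wells, and luminescence was read after 30 min at room temperature.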

The target in assay [5] is Nuclear receptor ROR-gamma (Homo sapiens) (UniProt P51449). The assay can be described thus: qHTS assay to identify small molecule antagonists of the retinoid-related orphan receptor gamma (ROR-gamma) signaling pathway (AID 1159521; active means well fitted curve in the direction sought with a large enough effect in the repeat runs; an effect the other way counts as inactive or inconclusive; further: nearly all actives have a fitted effect of over 50% in size; further: potency means the concentration at half of the fitted maximal effect). A digest of the protocol: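 Decreased RORE-driven luciferase luminescence indicates antagonism. Tet-on RORγ CHO cells received compound, then 1 uM final doxycycline 2 h later; signal read after 16 h incubation.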

Assay [6] is described as follows: qHTS assay to identify small molecule agonists of the AP-1 signaling pathway - cell viability counter screen (AID 1159525). Further: nearly all actives have a fitted effect of over 55% in size. Further: potency means the concentration at half of the fitted maximal effect. Summed up: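 Intracellular ATP by Cell Titer Glo luminescence (30 min, RT) in the same ME-180 AP-1-bla wells after the 5 h compound exposure at 37 °C. Normalised to tetra n-octyl ammonium bromide and DMSO controls.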
The nature of assay [7]: qHTS assay to identify small molecule agonists of the AP-1 signaling pathway (AID 1159526).
The nature of assay [8]: qHTS assay to identify small molecule antagonists of the retinoid-related orphan receptor gamma (ROR-gamma) signaling pathway - cell viability counter screen (AID 1159520; active means well fitted curve in the direction sought with a large enough effect in the repeat runs; an effect the other way counts as inactive or inconclusive; further: nearly all actives have a fitted effect of over 50% in size; further: potency means the concentration at half of the fitted maximal effect). A digest of the protocol: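 Cytotoxicity was read from cellular ATP (CellTiter-Glo luminescence) after 16 hr at 37 C with 1 uM doxycycline induction. The inducer was added 2 hr after compound transfer to Tet-on ROR gamma CHO cells.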

Assay [9] has as its target Retinoic acid receptor RXR-alpha (Homo sapiens) (UniProt P19793). The assay can be described thus: qHTS assay to identify small molecule agonists of the RXR signaling pathway (AID 1159527). Further: nearly all actives have a fitted effect of over 35% in size. A digest of the protocol:
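16 hr incubation of compound-treated RXR-alpha-UAS-bla HEK 293T cells (2% charcoal-stripped FBS, 37 C) preceded a 2 hr room-temperature LiveBLAzer FRET substrate step and blue/green fluorescence measurement.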

Inconclusive results are not listed. Calls of active or inactive are those of the source. Unless noted, the call rests on the fitted dose curve.

Sequence of Retinoic acid receptor RXR-alpha (Homo sapiens) (P19793 whole entry, looked up): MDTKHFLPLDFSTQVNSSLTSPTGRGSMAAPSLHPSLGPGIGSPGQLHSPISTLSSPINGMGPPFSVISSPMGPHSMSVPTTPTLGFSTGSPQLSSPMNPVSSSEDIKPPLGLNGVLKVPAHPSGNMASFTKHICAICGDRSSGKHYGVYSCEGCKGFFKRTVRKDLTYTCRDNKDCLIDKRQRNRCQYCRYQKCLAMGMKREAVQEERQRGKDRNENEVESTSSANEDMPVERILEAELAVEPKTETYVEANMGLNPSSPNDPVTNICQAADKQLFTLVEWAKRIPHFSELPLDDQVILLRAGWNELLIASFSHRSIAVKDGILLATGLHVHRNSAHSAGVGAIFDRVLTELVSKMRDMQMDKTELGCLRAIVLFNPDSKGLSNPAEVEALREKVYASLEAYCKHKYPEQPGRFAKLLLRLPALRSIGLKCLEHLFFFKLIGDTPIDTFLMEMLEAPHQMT

With `COP(=S)(OC)Oc1cc(Cl)c(Br)cc1Cl`, the Potency entry in assay [1], in assay [2], in assay [3], in assay [4], in [6] and in assay [7] was “inactive” each time. In addition, the Potency in [5] is 68.6 µM (active).
In the case of `Oc1ccc(C2(c3ccc(O)cc3)c3ccccc3-c3ccccc32)cc1`, the Potency in assay [3] is 54.9 µM (active).
With `S=C=Nc1cccc2ccccc12`, the Potency in assay [1] was 54.4 µM (active); in [3] it was 21.7 µM (active); in [4] it was 19.3 µM (active); in assay [6] it was 24.3 µM (active). The Potency entry in assay [8] is “inactive”.
As to `CCCCCCCCCCCCCCC(Br)C(=O)O` (stereo not given), the Potency in [3] was 54.9 µM (active); in [4], 38.9 µM (active). In addition, the Potency entry in [8], in [6] and in [7] was “inactive” throughout. The compound was classed as inactive in assay [9].
Consider `CCCN(CCC)c1c([N+](=O)[O-])cc(S(N)(=O)=O)cc1[N+](=O)[O-]`, for which the Potency was 52.2 µM (active) in assay [1]; 52.2 µM (active) in [3]; 52.2 µM (active) in assay [4]; 54.5 µM (active) in [8]; 43.6 µM (active) in assay [6].
Turning to `CC1(C)[C@H](C(=O)O[C@H](C#N)c2cccc(Oc3ccccc3)c2)[C@@H]1/C=C(\Cl)C(F)(F)F`, the Potency result in assay [3], in assay [4], in assay [8], in [6] and in assay [7] was “inactive” throughout.
Take `CCCOCC(=Nc1ccc(Cl)cc1C(F)(F)F)n1ccnc1`: the Potency in assay [1] was 7.76 µM (active); in [2], 12.3 µM (active); in assay [3] it was 30.9 µM (active); in [4], 34.6 µM (active); in [8], 61.1 µM (active). Further, the result in assay [9] was inactive.
Consider `Oc1ccc2ccc3cccc4ccc1c2c34`, for which the Potency result in assay [3], in assay [4], in [5] and in assay [6] was “inactive” throughout.
Take `CCOc1cc(C(C)(C)C)ccc1C1COC(c2c(F)cccc2F)=N1` (stereo not given): the values for the Potency in assay [1] and in assay [5] were 23.6 µM (active) and 33.1 µM (active), respectively. In addition, the Potency entry in assay [3], in assay [4] and in assay [6] was “inactive” each time.
For the compound `Nc1ccccc1C(=O)OC/C=C/c1ccccc1`, the Potency in assay [1] and in assay [2] was 49.1 µM (active) in each case. Besides, the Potency entry in assay [3], in assay [4] and in [5] was “inactive” in each case.
Take `CCCCCCCCCCCCCC[P+](CCCCCC)(CCCCCC)CCCCCC` (tested in a mixture with another compound): the Potency was 3.09 µM (active) in [1]; 17.4 µM (active) in assay [3]; 17.4 µM (active) in assay [4]; 15.4 µM (active) in assay [8]; 21.9 µM (active) in [6].
Turning to `O=S(=O)(c1ccc(Cl)cc1)c1ccc(Cl)cc1`, the Potency entry in [2], in assay [3], in [4], in assay [8] and in assay [6] was “inactive” in each case.
As to `C=CCC1=C(C)C(OC(=O)C2C(C=C(C)C)C2(C)C)CC1=O` (stereo not given), the Potency in assay [1] was 18.4 µM (active); in assay [3] it was 58.3 µM (active); in [4] it was 36.8 µM (active); in [8], 61.1 µM (active); in [5] it was 32.5 µM (active).
Turning to `COC(=O)N(C(=O)N1CO[C@@]2(C(=O)OC)Cc3cc(Cl)ccc3C2=N1)c1ccc(OC(F)(F)F)cc1`, the Potency result in assay [1], in [3], in [4], in assay [8] and in [6] was “inactive” each time.
Turning to `CC(C)OC(=S)S`, the Potency entry in assay [2], in [3], in assay [4] and in [6] was “inactive” in each case. For the same compound, the Potency in assay [5] was 15.4 µM (active).
As for `Oc1c(Cl)c(Cl)cc(Cl)c1Cl`, the Potency entry in assay [3], in assay [4], in assay [6] and in [7] was “inactive” each time. For the same compound, the Potency in assay [5] is 23.7 µM (active).
In the case of `CCCCCCCCc1ccc(O)cc1`, the Potency was 49.3 µM (active) in [3], 49.3 µM (active) in [4], 61.5 µM (active) in [8] and 22 µM (active) in assay [6]. Besides, the Potency result in assay [5] was “inactive”.
As for `O=[N+]([O-])c1ccc2ccc3cccc4ccc1c2c34`, the Potency result in [1], in assay [3], in [4], in assay [5], in [6] and in assay [7] was “inactive” in each case.
Take `CC1(C)C(/C=C(\Cl)C(F)(F)F)C1C(=O)OC(C#N)c1cccc(Oc2ccccc2)c1` (stereo not given): the Potency result in [1], in assay [3], in assay [4], in assay [8], in assay [6] and in [7] was “inactive” each time.
Take `C[C@@H]1CC[C@@]2(OC1)O[C@H]1[C@@H](O)[C@H]3[C@@H]4CC[C@H]5C[C@@H](O[C@@H]6O[C@H](CO)[C@H](O[C@@H]7O[C@H](CO)[C@@H](O)[C@H](O[C@@H]8OC[C@@H](O)[C@H](O)[C@H]8O)[C@H]7O[C@@H]7O[C@H](CO)[C@@H](O)[C@H](O[C@@H]8O[C@H](CO)[C@@H](O)[C@H](O)[C@H]8O)[C@H]7O)[C@H](O)[C@H]6O)[C@H](O)C[C@]5(C)[C@H]4CC[C@]3(C)[C@H]1[C@@H]2C`: the Potency in [1] was 8.24 µM (active); in [2] it was 5.2 µM (active); in [3], 9.25 µM (active); in assay [4], 7.34 µM (active); in assay [8], 10.3 µM (active); in assay [6], 11.6 µM (active).
As for `[CH3][Hg][Cl]`, the Potency is 38.8 µM (active) in assay [1]; 10.9 µM (active) in [3]; 21.8 µM (active) in [4]; 4.31 µM (active) in assay [8]; 3.05 µM (active) in [5].
For `[Hg+2].[I-].[I-]`, the Potency in assay [1] is 1.55 µM (active); in [2], 5.49 µM (active); in assay [3] it was 7.76 µM (active); in assay [4] it was 49 µM (active); in assay [8], 2.17 µM (active).
For `CC(C)[C@H](C(=O)O[C@H](C#N)c1cccc(Oc2ccccc2)c1)c1ccc(Cl)cc1`, the Potency entry in [3], in assay [4], in [8] and in assay [6] was “inactive” each time.
As for `CC(C)(O)c1cnn2c(-c3ccc(F)c(-c4c(F)cccc4C#N)c3)cnc2n1`, the Potency was 27.5 µM (active) in [1] and 61.1 µM (active) in [5]. In addition, the Potency entry in [3], in assay [4] and in assay [6] was “inactive” each time.
With `CCCCOCN(C(=O)CCl)c1c(CC)cccc1CC`, the Potency in [1] was 49 µM (active). Further, the Potency entry in assay [2], in assay [3], in assay [4], in [8] and in assay [6] was “inactive” in each case.
As for `O=C(CCl)Nc1ccccc1`, the figures for the Potency in assay [1], in assay [2] and in assay [5] were 24.5 µM (active), 49 µM (active) and 21.7 µM (active), respectively. The Potency result in assay [3] and in [4] was “inactive” throughout.
For `CC(C)[C@H](C(=O)OC(C#N)c1cccc(Oc2ccccc2)c1)c1ccc(OC(F)F)cc1` (stereo not given in full), the Potency entry in assay [1], in assay [2], in assay [3], in assay [4], in assay [8] and in [6] was “inactive” throughout. For the same compound, the result in assay [9] was inactive.
For `CCOC(=O)CC(=O)CCl`, the Potency entry in [1], in [3], in [4], in assay [6] and in [7] was “inactive” throughout. Further, the Potency in [5] was 48.6 µM (active).
